This passage reports growth results from PubChem BioAssay (NCI).

Among the test systems are NCI-H23 lung; NCI-H226 lung; NCI-H322M lung; HOP-62 NSCLC; NCI-H460 lung; HOP-92 NSCLC; NCI-H522 lung; A549/ATCC NSCLC; 786-0 renal; COLO 205 colon; DU-145 prostate; K-562 leukemia; MALME-3M melanoma; MDA-MB-231 breast; RXF 393 renal; SF-268 CNS; SF-295 CNS; SF-539 CNS; UACC-257 melanoma; M14 melanoma.
Holding throughout (experiment): NCI-60 one-dose screen, 48 h (100 = growth as untreated, 0 = no growth, -100 = all killed)
Conditions in all cases: 10 µM unless noted

Molecules are shown by their SMILES. This is part of a sample that, as a whole, favours compounds with a hit. Of some 83,000 tested, about 20% had one in any assay.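 Testing used 96-well plates and a 48-hour single-concentration exposure. Example: -40 means 40% of the starting cells died.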 Values without a mark were called inactive. The source made the active and inactive calls. How the source made its calls: active means growth percent below 10; inactive means the rest.

With `CN1C(=O)N(C)C2C1NN=c1s/c(=C\c3ccccc3F)c(=O)n12` (stereo not given), the growth in the assay on NCI-H23 lung was 33.1%; with NCI-H226 lung, 57.8%; in the assay on NCI-H322M lung, 37.3%; with HOP-62 NSCLC, 32.9%; in the assay with NCI-H460 lung, 3.14% (active); with HOP-92 NSCLC, 76.8%. Further, the growth was -8.56% (active) in the assay on NCI-H522 lung; 21% with A549/ATCC NSCLC; 36% with 786-0 renal; 8.94% (active) in the assay with COLO 205 colon; 15.9% in the assay on DU-145 prostate; 9.52% (active) in the assay with K-562 leukemia. Further, the growth in the assay with MALME-3M melanoma was 44.9%; in the assay on MDA-MB-231 breast, 13.2%; in the assay with RXF 393 renal, -6.27% (active); in the assay with SF-268 CNS, 65.5%; in the assay on SF-295 CNS, 14.6%; with SF-539 CNS, -23.8% (active). In addition, the results for the growth with UACC-257 melanoma and in the assay with M14 melanoma were 54.5% and 9.53% (active), respectively.

Regarding `O=C(/C=C/C12c3ccccc3C(c3ccccc31)C1C(=O)NC(=O)C12)c1cccs1` (stereo not given), the growth in the assay with NCI-H23 lung was 37.4%; with NCI-H226 lung it was 73.4%; with NCI-H322M lung, 31.9%; with HOP-62 NSCLC it was 41.3%; with NCI-H460 lung it was 17.3%; with HOP-92 NSCLC, 37.1%. The growth in the assay with NCI-H522 lung is 28%; with A549/ATCC NSCLC, 43.5%; with 786-0 renal it was 43.4%; in the assay on COLO 205 colon it was 44%; in the assay on DU-145 prostate, 13.5%; in the assay with K-562 leukemia, 16.8%. Also, the growth was 75.6% in the assay on MALME-3M melanoma; 51.6% in the assay with MDA-MB-231 breast; 28.1% in the assay on RXF 393 renal; 32.9% with SF-268 CNS; 52.5% with SF-295 CNS; 53.9% with SF-539 CNS. The growth with UACC-257 melanoma is 45.7%; in the assay with M14 melanoma, 48.2%.

Consider `c1ccc2c(-c3cnn4cc(-c5ccc(N6CCNCC6)cc5)cnc34)ccnc2c1`, for which the growth was -13.7% (active) with NCI-H23 lung; -54.8% (active) in the assay on NCI-H226 lung; -55.5% (active) with NCI-H322M lung; -85.7% (active) with HOP-62 NSCLC; -70% (active) in the assay with NCI-H460 lung; -59.2% (active) in the assay on HOP-92 NSCLC. The growth in the assay on NCI-H522 lung was -50% (active); with A549/ATCC NSCLC it was -65.4% (active); in the assay with 786-0 renal, -91.9% (active); in the assay on COLO 205 colon, -58% (active); in the assay on DU-145 prostate, -83.4% (active); with K-562 leukemia, -23.6% (active). Also, the growth was -89.5% (active) in the assay on MALME-3M melanoma; -67.8% (active) in the assay with MDA-MB-231 breast; -77.5% (active) in the assay with RXF 393 renal; -62.3% (active) in the assay on SF-268 CNS; -93.5% (active) with SF-295 CNS; -95.4% (active) with SF-539 CNS. Besides, the results for the growth in the assay with UACC-257 melanoma and in the assay with M14 melanoma were -72.1% (active) and -81.9% (active), respectively.

Turning to `O=C1NC(=O)C(=Cc2cc(-c3ccc(Cl)cc3)n(-c3ccccc3)n2)C(=O)N1`, the growth was 99.3% in the assay with NCI-H23 lung; 82.5% in the assay with NCI-H226 lung; 94% in the assay on NCI-H322M lung; 99.4% in the assay with HOP-62 NSCLC; 98.6% with NCI-H460 lung; 94.4% with HOP-92 NSCLC. Further, the growth is 103% in the assay with NCI-H522 lung; 97.4% in the assay on A549/ATCC NSCLC; 82.5% with 786-0 renal; 108% in the assay with COLO 205 colon; 105% in the assay with DU-145 prostate; 90.6% in the assay with K-562 leukemia. In addition, the growth in the assay with MALME-3M melanoma is 99.2%; in the assay with MDA-MB-231 breast, 99.8%; in the assay with RXF 393 renal, 86%; with SF-268 CNS, 105%; with SF-295 CNS it was 93.8%; with SF-539 CNS, 96.5%. Besides, the growth in the assay with UACC-257 melanoma was 101%; in the assay with M14 melanoma it was 93.1%.

As to `CN1CCN(Cc2ccc(NC(=O)c3cncc(C#Cc4cnc(N)c5ncccc45)c3)cc2Cl)CC1`, the growth in the assay on NCI-H23 lung was 57.3%; in the assay with NCI-H226 lung, 56.5%; with NCI-H322M lung, 116%; with HOP-62 NSCLC, 89.8%; in the assay with NCI-H460 lung, 3.07% (active); in the assay on HOP-92 NSCLC it was 75.6%. Besides, the growth was 85.2% with NCI-H522 lung; 74.7% in the assay with A549/ATCC NSCLC; -78.2% (active) in the assay with 786-0 renal; 70.3% in the assay on COLO 205 colon; 77.1% in the assay with DU-145 prostate; -28.9% (active) in the assay on K-562 leukemia. The growth was 54.2% in the assay on MALME-3M melanoma; 16.2% in the assay on MDA-MB-231 breast; 21.8% in the assay on RXF 393 renal; 98.7% in the assay with SF-268 CNS; 101% with SF-295 CNS; 83.1% in the assay with SF-539 CNS. Further, the growth in the assay with UACC-257 melanoma is 89.7%; in the assay on M14 melanoma, 84.4%.

For `COc1ccc(-c2csc(NC(=O)CSc3nc(C)cc(=O)[nH]3)n2)cc1`, the growth with NCI-H23 lung is 91.1%; in the assay with NCI-H226 lung it was 111%; with NCI-H322M lung, 106%; in the assay with HOP-62 NSCLC, 118%; with NCI-H460 lung it was 107%; in the assay on HOP-92 NSCLC, 95.5%. Besides, the growth with NCI-H522 lung was 86.7%; in the assay on A549/ATCC NSCLC it was 104%; in the assay with 786-0 renal it was 102%; with COLO 205 colon, 116%; in the assay on DU-145 prostate it was 106%; in the assay with K-562 leukemia, 104%. Also, the growth was 110% in the assay on MALME-3M melanoma; 91.7% with MDA-MB-231 breast; 128% in the assay on RXF 393 renal; 96.4% with SF-268 CNS; 99.3% with SF-295 CNS; 101% with SF-539 CNS. Also, the results for the growth in the assay on UACC-257 melanoma and with M14 melanoma were 101% and 107%, respectively.

As to `Cn1ccnc1C(=O)/C=C/c1ccc(C(=O)Nc2ccccc2F)cc1`, the growth in the assay on NCI-H23 lung is 27.4%; with NCI-H226 lung, 50.7%; in the assay on NCI-H322M lung, 14.6%; in the assay with HOP-62 NSCLC, 3.72% (active); in the assay on NCI-H460 lung, -0.603% (active); in the assay with HOP-92 NSCLC, 16.2%. The growth is 39.7% in the assay on NCI-H522 lung; 17.1% in the assay with A549/ATCC NSCLC; 18.5% in the assay on 786-0 renal; 32.7% in the assay with COLO 205 colon; 20.7% in the assay with DU-145 prostate; 12.6% with K-562 leukemia. The growth in the assay with MALME-3M melanoma is 54.7%; with MDA-MB-231 breast it was -2.25% (active); in the assay on RXF 393 renal, 16.4%; in the assay with SF-268 CNS, 24.7%; with SF-295 CNS, 6.25% (active); in the assay with SF-539 CNS it was -8.53% (active). Moreover, the growth with UACC-257 melanoma was 66.7%; in the assay on M14 melanoma, 8.56% (active).
